Potency data for 40 compounds are collected here from PubChem BioAssay (NCATS).

Structures are written as SMILES. Results filed as inconclusive are left out. Entries that show only a call come without a potency. Active and inactive are the calls of the source. The call rests on the fitted dose curve; in most records, active means well fitted curve in the direction sought with a large enough effect; inconclusive means small, poorly fitted or top-dose-only effect, or another doubt; inactive means no such curve, though single readings can be large; an effect the other way counts as inactive or inconclusive.
Potency means the concentration at half of the fitted maximal effect.

One assay deals with Rap guanine nucleotide exchange factor 3 (Homo sapiens) (UniProt O95398). The experiment in a line: Confirmatory qHTS for antagonist of cAMP-regulated guanine nucleotide exchange factor 3 (EPAC1) (AID 1645880). Further: nearly all actives have a fitted effect of over 55% in size. Particulars: EPAC1 Rap1B-BODIPY-GDP exchange, fluorescence; series mostly up to 115 µM. In outline: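 Nucleotide exchange uses 100 nM EPAC1, 250 nM RAP1B-BODIPY-GDP and 50 uM GDP, with compounds in a concentration-titration series. After 5 min at room temperature, fluorescence (480 nm ex/540 nm em) is read every 5 min for 30 min. Data are normalized to control ATA and DMSO.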
Rap guanine nucleotide exchange factor 3 (Homo sapiens), sequence (O95398 whole entry, looked up): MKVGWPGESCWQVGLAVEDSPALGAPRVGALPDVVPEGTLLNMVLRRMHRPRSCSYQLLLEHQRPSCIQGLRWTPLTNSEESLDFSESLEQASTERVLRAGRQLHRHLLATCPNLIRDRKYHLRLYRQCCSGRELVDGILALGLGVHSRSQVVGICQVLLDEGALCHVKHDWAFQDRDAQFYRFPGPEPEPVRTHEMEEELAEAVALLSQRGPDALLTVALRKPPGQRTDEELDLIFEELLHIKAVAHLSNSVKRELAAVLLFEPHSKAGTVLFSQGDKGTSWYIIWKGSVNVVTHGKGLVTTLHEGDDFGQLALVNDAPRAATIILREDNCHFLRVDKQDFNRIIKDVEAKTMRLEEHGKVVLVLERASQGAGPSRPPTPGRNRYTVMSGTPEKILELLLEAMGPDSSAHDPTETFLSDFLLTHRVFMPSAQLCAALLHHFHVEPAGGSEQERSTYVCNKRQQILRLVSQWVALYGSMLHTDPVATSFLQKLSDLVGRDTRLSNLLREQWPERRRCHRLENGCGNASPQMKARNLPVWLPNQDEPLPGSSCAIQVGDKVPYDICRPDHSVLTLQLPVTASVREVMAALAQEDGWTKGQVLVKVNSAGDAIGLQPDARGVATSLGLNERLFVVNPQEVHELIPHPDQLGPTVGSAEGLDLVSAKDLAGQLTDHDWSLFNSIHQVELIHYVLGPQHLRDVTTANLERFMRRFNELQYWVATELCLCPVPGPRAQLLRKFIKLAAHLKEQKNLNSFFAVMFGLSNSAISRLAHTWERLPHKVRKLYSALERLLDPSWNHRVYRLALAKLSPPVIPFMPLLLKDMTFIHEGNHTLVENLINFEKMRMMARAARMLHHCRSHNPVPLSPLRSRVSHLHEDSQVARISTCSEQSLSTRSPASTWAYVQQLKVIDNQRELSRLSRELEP
Consider `CCc1nnc(NS(=O)(=O)c2ccc(NC(=S)NC(=O)/C=C/c3ccccc3)cc2)s1`, for which the Potency is 67.5 µM (active). Same read-out and setting: the same measure for `CCN1C/C(=C/c2ccc(N3CCOCC3)cc2)C(=O)/C(=C/c2ccc(N3CCOCC3)cc2)C1`: “inactive”; for `COC(=O)C1(Cc2ccccc2)NC(c2ccc(F)cc2)C2C(=O)N(C)C(=O)C21` (centres undefined): “inactive”.

`O=C1NC(=Nc2ccccc2Cl)S/C1=C\c1cccc([N+](=O)[O-])c1O`: the Potency is 21.3 µM (active). Take `Cc1ccccc1N(CC(=O)NC1CCCC1)C(=O)c1csnn1`: the Potency result is “inactive”. Still for that read-out and setting: next, `CCOC(=O)C1=C(C)N=C2SC=C(C)N2C1c1ccc(OC)cc1` (centres undefined): “inactive”; `COc1nc(C)cc(C)c1S(=O)(=O)c1ccccc1C`: “inactive”. The same measure, in the same setting: the same measure for `CC1(C)Cc2ccccc2-c2nnc(-c3ccc4ccccc4n3)n21`: “inactive”; for `CC(C)CCNC1c2ccccc2C(=O)N1Cc1ccccc1` (centres undefined): “inactive”. On the same count and under the same terms, next, `O=C(CCC1CCCC1)Nc1ccc([N+](=O)[O-])cn1`: “inactive”; `COc1cccc(C2=NN(C(C)=O)C(c3cccs3)C2)c1` (centres undefined): “inactive”. Take `CCOc1ccc(N2C(=O)Nc3ccccc3C2(O)C(=O)NCc2ccc(C)cc2)cc1` (centres undefined): the Potency entry is “inactive”. On the same count and under the same terms, the same measure for `CCOc1cc(/C=N/Nc2ccc(S(=O)(=O)Nc3ccccc3C(=O)O)cc2[N+](=O)[O-])cc(Cl)c1O`: 33.8 µM (active). On the same count and under the same terms, next, `COc1cc(/C=C2\SC(=O)N(c3ccccc3Cl)C2=O)cc([N+](=O)[O-])c1O`: 47.8 µM (active); `CC1S/C(=N/N=C2CCC(C(C)(C)C)CC2)NC1=O` (centres undefined): “inactive”. Regarding `CC(=O)c1cccc(OC(=O)C2=CC=CN3CCS(=O)(=O)N=C23)c1`, the Potency result is “inactive”. Still for that read-out and setting: the same measure for `COc1ccccc1Cn1c(=O)oc2ccc(C)cc21`: “inactive”; for `O=C(NC1CCC(O)CC1)c1cccc2cccnc12` (centres undefined): “inactive”; for `O=C(c1ccccc1[N+](=O)[O-])N1CCN(c2ccc(N3CCOCC3)nn2)CC1`: “inactive”.

As to `CN(Cc1ccccc1N1CCCC1)C(=O)c1cc2ccccc2o1`, the Potency entry is “inactive”. Same read-out and setting: the same measure for `CC1CCC2=NN(C(=O)c3ccco3)C(O)(C(F)(F)F)C2C1` (centres undefined): “inactive”; for `CCOc1cc(C2C3=C(CC(C)(C)CC3=O)N(CCOC)C3=C2C(=O)CC(C)(C)C3)ccc1O`: “inactive”; for `Nc1[nH]c(C(=O)c2ccccc2)c(-c2ccccc2C(F)(F)F)c1C(=O)NCCc1cccs1`: “inactive”. For the compound `CCCCCC1CCC(c2ccc(C(N)=O)cc2)CC1` (centres undefined), the Potency entry was “inactive”.

The target is the same in another assay. Kind of assay: Confirmatory qHTS for agonist of cAMP-regulated guanine nucleotide exchange factor 3 (EPAC1) (AID 1645881). Further: nearly all actives have a fitted effect of over 75% in size. Particulars: EPAC1 Rap1B BODIPY-GDP exchange fluorescence; series mostly up to 154 µM. (Quantitative high-throughput screening tests each substance at several concentrations.)
As for `COC(=O)c1cc(OC)nc2ccc(Br)cc12`, the Potency entry is “inactive”.

For the compound `C=CCc1cc(/C=C/c2nc(O)c([N+](=O)[O-])c(=O)[nH]2)cc(OC)c1O`, the Potency result was “inactive”. Take `COc1ccc2nc(N3CCN(C(=O)C4CC4)CC3)sc2c1`: the Potency entry was “inactive”. Same read-out and setting: the same measure for `O=C(O)CN1C(=O)/C(=C\c2ccccc2OCc2ccc(Cl)cc2Cl)SC1=S`: “inactive”; for `NS(=O)(=O)c1ccc(-c2cccc(/C=C3\SC(=O)NC3=O)c2)cc1`: “inactive”. The same measure, in the same setting: next, `O=C(Nc1cc(C(=O)Nc2ccccc2C(=O)O)cc(C(=O)Nc2ccccc2C(=O)O)c1)c1ccccc1`: “inactive”. Still for that read-out and setting: the same measure for `Cc1cc(S(=O)(=O)Nc2ccccc2C)ccc1F`: “inactive”; for `COc1ccc(NC(=O)c2ccc(NC3=NC4CS(=O)(=O)CC4S3)cc2)cc1` (centres undefined): “inactive”. With `COc1cc2ccccc2cc1C(=O)N1CC(C)CC(C)C1` (centres undefined), the Potency entry is “inactive”. Consider `COc1cc(/C=C2\SC(=S)N(NS(=O)(=O)c3ccccc3)C2=O)ccc1O`, for which the Potency entry was “inactive”. Same read-out and setting: next, `O=C1c2ccccc2S(=O)(=O)c2cc(N3CCC4(CC3)OCCO4)ccc21`: “inactive”; `O=c1oc(-c2ccccc2)c(-c2ccccc2)c2ccccc12`: “inactive”; `CCOC(=O)Cn1c(=O)oc2cc(S(=O)(=O)Nc3c(C)cc(C)cc3C)ccc21`: “inactive”. On the same count and under the same terms, next, `CC1Cc2nc(SCC(=O)NCc3ccccc3)n(Cc3ccccc3)c(=O)c2S1` (centres undefined): “inactive”.

With `Cc1[nH]n(-c2ccccc2)c(=O)c1C(c1cc(Cl)ccc1O)c1c(C)[nH]n(-c2ccccc2)c1=O`, the Potency result was “inactive”. Same read-out and setting: the same measure for `CN(CC(=O)Nc1cccc(F)c1)C(=O)CN1c2cccc3cccc(c23)S1(=O)=O`: “inactive”; for `CCc1nnc(NS(=O)(=O)c2ccc(NC(=S)NC(=O)/C=C/c3ccccc3)cc2)s1`: “inactive”. Still for that read-out and setting: next, `CCN1C/C(=C/c2ccc(N3CCOCC3)cc2)C(=O)/C(=C/c2ccc(N3CCOCC3)cc2)C1`: 100 µM (active); `COC(=O)C1(Cc2ccccc2)NC(c2ccc(F)cc2)C2C(=O)N(C)C(=O)C21` (centres undefined): “inactive”. The same measure, in the same setting: the same measure for `O=C1NC(=Nc2ccccc2Cl)S/C1=C\c1cccc([N+](=O)[O-])c1O`: “inactive”. On to `Cc1ccccc1N(CC(=O)NC1CCCC1)C(=O)c1csnn1`, for which the Potency result is “inactive”. Regarding `CCOC(=O)C1=C(C)N=C2SC=C(C)N2C1c1ccc(OC)cc1` (centres undefined), the Potency result was “inactive”. Turning to `COc1nc(C)cc(C)c1S(=O)(=O)c1ccccc1C`, the Potency entry is “inactive”. On to `CC1(C)Cc2ccccc2-c2nnc(-c3ccc4ccccc4n3)n21`, for which the Potency result was “inactive”. On the same count and under the same terms, the same measure for `CC(C)CCNC1c2ccccc2C(=O)N1Cc1ccccc1` (centres undefined): “inactive”; for `O=C(CCC1CCCC1)Nc1ccc([N+](=O)[O-])cn1`: “inactive”. For `COc1cccc(C2=NN(C(C)=O)C(c3cccs3)C2)c1` (centres undefined), the Potency result is “inactive”. On the same count and under the same terms, next, `CCOc1ccc(N2C(=O)Nc3ccccc3C2(O)C(=O)NCc2ccc(C)cc2)cc1` (centres undefined): “inactive”. Still for that read-out and setting: the same measure for `CCOc1cc(/C=N/Nc2ccc(S(=O)(=O)Nc3ccccc3C(=O)O)cc2[N+](=O)[O-])cc(Cl)c1O`: “inactive”; for `COc1cc(/C=C2\SC(=O)N(c3ccccc3Cl)C2=O)cc([N+](=O)[O-])c1O`: “inactive”; for `CC1S/C(=N/N=C2CCC(C(C)(C)C)CC2)NC1=O` (centres undefined): “inactive”. On the same count and under the same terms, next, `CC(=O)c1cccc(OC(=O)C2=CC=CN3CCS(=O)(=O)N=C23)c1`: “inactive”; `COc1ccccc1Cn1c(=O)oc2ccc(C)cc21`: “inactive”. As for `O=C(NC1CCC(O)CC1)c1cccc2cccnc12` (centres undefined), the Potency result was “inactive”. `O=C(c1ccccc1[N+](=O)[O-])N1CCN(c2ccc(N3CCOCC3)nn2)CC1`: the Potency result was “inactive”. Turning to `CN(Cc1ccccc1N1CCCC1)C(=O)c1cc2ccccc2o1`, the Potency entry is “inactive”. On the same count and under the same terms, the same measure for `CC1CCC2=NN(C(=O)c3ccco3)C(O)(C(F)(F)F)C2C1` (centres undefined): “inactive”.

With `CCOc1cc(C2C3=C(CC(C)(C)CC3=O)N(CCOC)C3=C2C(=O)CC(C)(C)C3)ccc1O`, the Potency result was “inactive”. Still for that read-out and setting: the same measure for `Nc1[nH]c(C(=O)c2ccccc2)c(-c2ccccc2C(F)(F)F)c1C(=O)NCCc1cccs1`: “inactive”; for `CCCCCC1CCC(c2ccc(C(N)=O)cc2)CC1` (centres undefined): “inactive”.
